# In PubChem BioAssay AID1434 (Sanford-Burnham Center for Chemical Genomics, 2008):
# The whole screen tested about 220,000 compounds, of which about 1,600 (0.73%) were called active.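 How the source made its calls: active means mean inhibition across duplicate retests at 20 µM reaching about 50% (limit read from the data); inactive means the rest, inconclusive results apart.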 The full list was thinned out, with actives kept by preference.
# Biological target: Runt-related transcription factor 1 (Homo sapiens) + Core-binding factor subunit beta (Homo sapiens) (UniProt Q01196+Q13951)
# Test: inhibitors of RUNX1 Runt–CBFb-SMMHC binding, primary screen, biochemical, FRET, Cerulean-Runt, Venus-CBFb-SMMHC, uHTS (AID 1434);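 further: 0% = DMSO wells and 100% = wells with excess untagged CBFb-SMMHC; inhibitors lower the FRET ratio by blocking Runt binding to CBFb-SMMHC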
# Conditions: Cerulean-Runt/Venus-CBFb-SMMHC FRET ratio 530/480, 1 h, at 20 µM, stronger effect = higher value
# Sequence of Runt-related transcription factor 1 (Homo sapiens) + Core-binding factor subunit beta (Homo sapiens) (Q01196 whole entry, looked up): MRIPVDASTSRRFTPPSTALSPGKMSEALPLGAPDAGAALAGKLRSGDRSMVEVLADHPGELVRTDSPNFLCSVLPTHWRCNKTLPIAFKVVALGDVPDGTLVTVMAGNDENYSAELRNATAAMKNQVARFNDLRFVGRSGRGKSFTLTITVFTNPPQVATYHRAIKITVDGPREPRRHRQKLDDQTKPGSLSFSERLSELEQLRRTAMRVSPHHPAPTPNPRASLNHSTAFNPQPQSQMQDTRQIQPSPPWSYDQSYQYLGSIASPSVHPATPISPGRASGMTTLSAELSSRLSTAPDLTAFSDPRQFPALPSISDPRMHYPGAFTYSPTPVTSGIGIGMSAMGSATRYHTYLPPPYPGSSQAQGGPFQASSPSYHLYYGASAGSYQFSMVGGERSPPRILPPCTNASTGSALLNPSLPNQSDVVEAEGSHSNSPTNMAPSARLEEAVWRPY
# Sequence of Runt-related transcription factor 1 (Homo sapiens) + Core-binding factor subunit beta (Homo sapiens) (Q13951 whole entry, looked up): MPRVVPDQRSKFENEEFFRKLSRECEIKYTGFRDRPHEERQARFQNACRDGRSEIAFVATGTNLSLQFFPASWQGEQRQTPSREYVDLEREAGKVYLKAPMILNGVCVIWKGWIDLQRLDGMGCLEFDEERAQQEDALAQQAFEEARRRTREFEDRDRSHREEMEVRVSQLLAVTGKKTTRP
SMILES,inhibition,inhibition (retest duplicate average)
CC(C)(C)OC(=O)c1c(N)n(CCCN2CCCC2=O)c2nc3ccccc3nc12,124% (active),142%
COc1ccc(C2/C=C\CN(CC(C)C)CC(=O)N2Cc2ccc(F)cc2)cc1 (configuration not stated),0.3% (inactive),–
CN1OC(COC(=O)c2ccc(Cl)cc2)CC1c1ccccc1 (configuration not stated),3.2% (inactive),–
Cc1ccccc1Cn1c(=O)[nH]c2ccccc21,-2% (inactive),–
COc1ccc(CCN(C)CCN2C(=O)c3ccccc3C2=O)cc1OC,6.2% (inactive),–
COc1cc(C(=O)NC(=S)NCc2ccco2)cc(OC)c1OC,1.1% (inactive),–
Cc1ccc(C2Nc3ccccc3C(=O)N2CCN2CCNC2=O)cc1 (configuration not stated),2.4% (inactive),–
COc1ccc(OCCCn2cccc2/C=C2/C(=N)N3OC(C)=CC3=NC2=O)cc1,0.8% (inactive),–
CCOC(=O)Cc1csc(NC(=O)COc2ccc3c(C)cc(=O)oc3c2)n1,-11.5% (inactive),–
CN1CCN(S(=O)(=O)c2cccc(C(=O)O)c2)CC1,-1.8% (inactive),–
N#CC1=C(N)Oc2c(sc3ccccc23)C1c1ccco1 (configuration not stated),9.4% (inactive),–
COc1ccccc1-c1c(C#N)c(N)nc2c1CCC2,61.7% (active),60.2%
COc1ccc2nc(N3CCCC(O)C3)c(C#N)cc2c1 (configuration not stated),65% (active),72.9%
CCO[C@H]1OC(C(=O)NCc2ccccc2)=C[C@@H](c2coc3ccccc3c2=O)[C@@H]1CCCO,-0.8% (inactive),–
CC(C)(C)c1cc(C(=O)N/N=C/c2ccc([N+](=O)[O-])s2)n[nH]1,-11.1% (inactive),–
Cc1nc(C(=O)Nc2ccc(Cl)cc2)sc1C1(C)CC(c2ccccc2)=NO1 (configuration not stated),-2.6% (inactive),–
COc1ccc2c(c1)CCc1c(C(=O)N3CCCC3)noc1-2,-2.4% (inactive),–
CCOC(=O)c1c(C)c(C(=O)NCCc2ccc(S(N)(=O)=O)cc2)c(C)n1CC,-1.6% (inactive),–
CC(C)=C1C2CCC1C1C(=O)N(NC(=O)c3ccco3)C(=O)C21 (configuration not stated),-1.2% (inactive),–
CCOC(=O)c1c(NC(=S)Nc2ccccc2C)sc2c1CCC2,4% (inactive),–
CCc1ccc2oc(=O)cc(CN3CCCCC3C)c2c1 (configuration not stated),-0.5% (inactive),–
Cc1ccc(Nc2nc(N)nc(CN3CCN(Cc4ccccc4)CC3)n2)cc1Cl,1.7% (inactive),–
CSCCC(Nc1ccc(S(=O)(=O)N2CCOCC2)cc1[N+](=O)[O-])C(=O)OCC(=O)N(C(C)C)C(C)C (configuration not stated),-4.8% (inactive),–
CC(C)N(Cc1ccccc1)C(=O)COC(=O)c1cnccn1,-2.4% (inactive),–

SMILES,inhibition,inhibition (retest duplicate average)
O=C(Nc1nccs1)c1cc(S(=O)(=O)N2CCOCC2)c(Cl)cc1Cl,-1% (inactive),–
CNc1[nH]ncc1[N+](=O)[O-],7.1% (inactive),–
COc1ccc(C(=O)N/N=C2\CCS(=O)(=O)c3ccc(F)cc32)cc1OC,-4.7% (inactive),–
Nc1nc(Nc2ccccc2)nc(NCCO)c1[N+](=O)[O-],0.8% (inactive),–
CNC(=O)c1cccc2nc3ccccc3nc12,9% (inactive),–
Cc1ccc2c(CSc3nncs3)cc(=O)oc2c1,-1% (inactive),–
Cc1ccc2nc(NCCCNC(=O)c3cnccn3)c(C#N)cc2c1,32% (inactive),–
CCn1c(=N)c(C(=O)NCCCOC)cc2c(=O)n3cccc(C)c3nc21,58.1% (active),72.9%
O=C(Nc1ccc2ccccc2c1)/C(=C\c1ccc2c(c1)OCO2)NC(=O)c1ccco1,-21.7% (inactive),–
O=C(COc1cccc(F)c1)Oc1ccc(C(=O)c2ccccc2)cc1,0.2% (inactive),–
N=c1oc2ccccc2cc1C(=O)N/N=C/c1ccccc1,-6.4% (inactive),–
O=C(Oc1ccccc1)Oc1ccc2c(c1)oc(=O)c1ccccc12,-17.7% (inactive),–
C=CCNC(=O)COC(=O)c1ccccc1C(=O)N(C)C1CCCCC1,-5.7% (inactive),–
COc1ccc(OC)c2[nH]c(=O)c(CCNC(=O)C(=O)c3c[nH]c4ccccc34)cc12,0.3% (inactive),–
Cc1cc(=O)[nH]c(N/N=C/c2ccc3c(c2)OCCO3)n1,-9.8% (inactive),–
CCOc1cc(NC(=O)CCl)c(OCC)cc1NC(C)=O,1.1% (inactive),–
Cn1nnc(NC(=S)NC(=O)c2ccccc2)n1,-0.2% (inactive),–
COCCn1c(=O)[nH]c2cc(C(=O)NCc3cccnc3)ccc2c1=O,-3.4% (inactive),–
O=C(CCc1n[nH]c(=O)[nH]c1=O)N/N=C/c1ccc(Br)o1,-0.8% (inactive),–
COCc1ccc(C(=O)N2CCc3c([nH]c4ccccc34)C2c2ccccn2)s1 (configuration not stated),2.3% (inactive),–
Cc1cc(NCc2ccco2)n2c(nc3ccccc32)c1C#N,86.1% (active),66%
COc1ccc(-n2c(C)nn(CC3CC3)c2=O)cc1,-6% (inactive),–
CCOC(=O)C1CCN(C(=O)C2(NC(=O)Nc3cccc(F)c3)CCCCC2)CC1,-6.4% (inactive),–
COc1ccc2oc(=O)c(C(=O)N3CCCC3)cc2c1,3.9% (inactive),–

SMILES,inhibition,inhibition (retest duplicate average)
CCCc1cc(=S)n2c([nH]c3ccccc32)c1C#N,81.2% (active),153%
Cc1cccn2c(=O)c3cc(C(=O)N4COCC4(C)C)n(C)c3nc12,1.5% (inactive),–
CCc1cccc2c(=O)c(C(=O)NCCCOC)c[nH]c12,1% (inactive),–
COC(=O)C1=CN(C)C=C(C(=O)OC)C1c1ccc(Cl)cc1Cl,60.9% (active),91.8%
O=c1c2c(nc3cc(-c4cccc(Cl)c4)[nH]n13)CCCC2,-1.8% (inactive),–
O=C(NCCN1CCOCC1)c1ccc2c(c1)ncn2C1CCCC1,0.2% (inactive),–
COC(=O)CCCC1=CC2=CC(=O)C(C)(OC(=O)c3cccs3)C(=O)C2=CN1CC(C)C (configuration not stated),-2.8% (inactive),–
O=C(CCc1ccccc1)Nc1ccc(NC(=O)C2CCCCC2)nc1,-1% (inactive),–
OC(COCC1COc2ccccc2O1)CN1CCN(c2ccc(F)cc2)CC1 (configuration not stated),0.5% (inactive),–
COc1ccc2cc1Oc1ccc(cc1)C[C@H]1c3cc(c(OC)cc3CCN1C)Oc1c(O)c(OC)cc3c1[C@H](C2)N(C)CC3,-0.6% (inactive),–
CCCn1c(=O)c2c(C(F)(F)F)cc(-c3cccs3)nc2n(CCC)c1=O,1.9% (inactive),–
COc1cccc2sc(Nc3nc(C)c(C(C)=O)s3)nc12,82.4% (active),96.3%
N#Cc1c(C(F)(F)F)cc(-c2ccccc2)nc1SCC(=O)N1CCOCC1,-9.3% (inactive),–
Nc1nc(CC(=O)CSc2ccc(Cl)cc2)nc(Nc2ccc(F)cc2)n1,-7.5% (inactive),–
CCOC(=O)C1=C(N)N(c2ccc(C)cc2)C2=C(C(=O)CCC2)C1c1cccs1 (configuration not stated),-7.1% (inactive),–
COc1cccc(C(=O)Nc2ccc(N3CCCC3)cc2)c1,5.7% (inactive),–
COc1cc(C(=O)N2C(=O)c3cccc(N)c3C2=O)cc(OC)c1OC,87.1% (active),51.3%
N/C(=N\OC(=O)CC1CCCCC1)c1ccccc1,3.7% (inactive),–
CC(C)Cn1c(N)c(C(=O)NCc2cccs2)c2nc3ccccc3nc21,72.8% (active),89.8%
c1csc(-c2cn3c(n2)SCC3)c1,-6.8% (inactive),–
CCCCCCCC[n+]1cccc(C(=O)N2c3c(nc(N)[nH]c3=O)NC(C)C2C)c1 (configuration not stated),3.4% (inactive),–
Nc1cccc(-c2cc(-c3ccccc3)nc(-c3cccc(N)c3)n2)c1,1.4% (inactive),–
O=C(CC1CCCCC1)NCc1ccc(F)cc1,-2% (inactive),–
CC(=O)c1cc(C#N)c(N2CCCCC2)nc1C,-1.4% (inactive),–

SMILES,inhibition,inhibition (retest duplicate average)
COc1ccc(CCn2c(=N)c(C(=O)NCc3ccco3)cc3c(=O)n4cccc(C)c4nc32)cc1,142% (active),170%
Cc1ccc(-n2c(=O)c(C#N)cc3c(=O)n4ccccc4nc32)cc1C,58.7% (active),72.9%
COc1ccc(O[C@H]2C=C[C@@H](c3ccccc3)O[C@@H]2CO/N=C/C[C@@H]2C=C[C@H](OC(C)=O)[C@@H](COC(C)=O)O2)cc1,-12.9% (inactive),–
COC(=O)COc1ccc2oc(=O)cc(C)c2c1,0.6% (inactive),–
Cc1cc(C)c2c3c(sc2n1)C(c1ccccc1)C(C#N)=C(N)O3 (configuration not stated),113% (active),141%
CC(C)OCCCNC(=O)c1cc(Sc2ccc(F)cc2)nc2ccccc12,0.5% (inactive),–
O=C(c1ccc(C(F)(F)F)cc1)C1CCCN(C(=O)c2csnn2)C1 (configuration not stated),5.6% (inactive),–
O=c1cc(CN2CCN(S(=O)(=O)/C=C/c3ccccc3)CC2)c2ccc(O)cc2o1,130% (active),146%
O=c1c(-c2ccccc2)coc2cc(O)ccc12,-4.05% (inactive),–
N#Cc1c(N)n(CCOC(=O)c2ccc(Cl)cc2)c2nc3ccccc3nc12,116% (active),152%
CC(C)NC(=O)C(=O)NCCCOC(C)C,-0.3% (inactive),–
Cc1cccc(-n2ncc(C#N)c2-n2cccc2)c1,-1.3% (inactive),–
NC(=O)Nc1ccccc1C(=O)NCCc1ccccc1,2.1% (inactive),–
O=C(COC(=O)/C=C/c1cccc(Cl)c1)NCCc1ccccc1,0.9% (inactive),–
CCCc1cc(=O)[nH]c(SCc2cc(=O)oc3c(C)c(C)ccc23)n1,1.9% (inactive),–
O=C(Nc1ccc(Cl)cc1)Nc1nnc(/C=C/c2ccccc2)s1,6.5% (inactive),–
O=c1[nH]c2ccccc2n2c(-c3ccccc3)nnc12,67.5% (active),61.3%
CN1CCN(Cc2c(O)ccc3c2oc(=O)c2ccccc23)CC1,-13.8% (inactive),–
CC(=O)c1c(C)[nH]c(C(=O)OCC(=O)Nc2cc(S(=O)(=O)N3CCCCC3)ccc2C)c1C,-9.5% (inactive),–
NC(=O)COc1ccc2c3c(c(=O)oc2c1)CCCCC3,-10.6% (inactive),–
CCCN1C2=C(C(=O)CCC2)C(c2ccc(O)c(Br)c2)C2=C1CCCC2=O,118% (active),118%
CC(C)C1Nc2c(C(=O)O)cccc2C(Nc2ccccc2C(=O)O)C1(C)C (configuration not stated),-10% (inactive),–
CS(=O)(=O)N(CC(O)Cn1c2ccccc2c2ccccc21)c1cccc2ccccc12 (configuration not stated),1.2% (inactive),–
